Drawing on the OligoGym collection, this text covers sensor-assay potency score (higher = more potent) for 40 sequences.
Note: reference of the scale not given here.

One test addresses CPNE5. The test can be described thus: pooled miR-30 sensor sort-seq; sequence = guide strand. The conditions noted are these: shRNA.
On to TTGCATCGTACTGAGTTCGAGA, for which the sensor-assay potency score (higher = more potent) is -0.62.

In the case of TAGATCAAAACGGAGGTTCTGC, the sensor-assay potency score (higher = more potent) is -0.116.

For TTCTTGTCCAGCTTGTTGGCAC, the sensor-assay potency score (higher = more potent) is -0.22.

In turn, TTGTCCAGGAGGTTCCTGCAGG gave a sensor-assay potency score (higher = more potent) of -0.916.

On to TAATCCACAATGAACTTGCGCA, for which the sensor-assay potency score (higher = more potent) was -0.151.

TAGTGCTGGATGATCTCTCCGA showed a sensor-assay potency score (higher = more potent) of 0.148.

In turn, TTGTCGATGACTTCGGTGCGCC returned a sensor-assay potency score (higher = more potent) of -0.869.

TAACTGGTGGTGAACTCCCCAA: the sensor-assay potency score (higher = more potent) was -0.885.

Another test concerns the target CRB1. Described as above. The conditions noted are these: shRNA.
On to ATAAATATCTGTATTATCCTTC, for which the sensor-assay potency score (higher = more potent) amounted to 0.756.

The sequence TTCAAATCCTTGAAGCACCGGC registered a sensor-assay potency score (higher = more potent) of 0.589.

Turning to TTGAGGTCGATCTCACACTGGG, the sensor-assay potency score (higher = more potent) was -0.294.

As for TTATATTGTCAATAGCTCTGTC, the sensor-assay potency score (higher = more potent) worked out at 0.532.

As to TTACATCTTGGATACAGCCTTT, the sensor-assay potency score (higher = more potent) was -0.193.

TTTATATTGTCAATAGCTCTGT displayed a sensor-assay potency score (higher = more potent) of 0.0403.

In turn, TTCATTGACGTCTTCTTCGCAG had a sensor-assay potency score (higher = more potent) of 0.387.

Turning to TTGGCTTTCACACCAATCCTTT, the sensor-assay potency score (higher = more potent) was -1.07.

The sequence TATTATTACATTTGCATCCCTT displayed a sensor-assay potency score (higher = more potent) of -0.226.

Sequence TGTCTGAACAAGAACAATCATT returned a sensor-assay potency score (higher = more potent) of -1.04.

In the case of TTGAAGAACATTCATTGACGTC, the sensor-assay potency score (higher = more potent) was -0.696.

TTTGAGAAATTGCTCTTCCTGA came in with a sensor-assay potency score (higher = more potent) of -0.258.

The target in the next test is CRB3. The description is as above. The conditions noted are these: shRNA.
Sequence TATTCTCATTTGCAGAAGTGGT came in with a sensor-assay potency score (higher = more potent) of -1.61.

Consider TGGGAGAACTGCTCCTCGCTAC, for which the sensor-assay potency score (higher = more potent) is -1.03.

The sequence TTGCCATCGGAGCTGGAGCTGG gave a sensor-assay potency score (higher = more potent) of -1.68.

For the sequence ATGAAGGCAAAACAGTGCTATT, the sensor-assay potency score (higher = more potent) is -1.64.

TGGACGCAGGTTGCCATCGGAG: the sensor-assay potency score (higher = more potent) is -1.88.

Sequence TTTGAAGTACCTTCTTCCCTGC came in with a sensor-assay potency score (higher = more potent) of 0.11.

TTCTCATTTGCAGAAGTGGTCT: the sensor-assay potency score (higher = more potent) is -0.965.

In turn, TCCGTCTGCCGCTTCTCCCGAA had a sensor-assay potency score (higher = more potent) of -1.23.

As to AAGACCACGATGATAGCAGTGA, the sensor-assay potency score (higher = more potent) was -0.0143.

TGCTCCTCGCTACTGGGCCGGT showed a sensor-assay potency score (higher = more potent) of -1.75.

With ATAGCAGTGATGGCTTCTGGAC, the sensor-assay potency score (higher = more potent) was -1.45.

Regarding TTGCAGAAGTGGTCTGTATTTG, the sensor-assay potency score (higher = more potent) was -1.49.

A further test concerns the target CREB5. Described as above. As to conditions: shRNA.
As for TTAGATATCCTTGTGATTCTTT, the sensor-assay potency score (higher = more potent) was 0.29.

In turn, TTACTTGTAAGTTTATTGCTGC gave a sensor-assay potency score (higher = more potent) of 0.486.

The sequence TTATGTGTTAACAACAACTGTT came in with a sensor-assay potency score (higher = more potent) of -0.0254.

In turn, TTGAACAATGTAATCTGTGTAG came in with a sensor-assay potency score (higher = more potent) of -0.458.

For TTTAATGACAAACTCAACTTAC, the sensor-assay potency score (higher = more potent) was -0.383.

In turn, TTAACAGGCAACAACCACCAGA displayed a sensor-assay potency score (higher = more potent) of -0.508.

The sequence TTTAAAAACAAGTAGATCCTAC gave a sensor-assay potency score (higher = more potent) of 0.376.

For the sequence TATGTGTTAACAACAACTGTTT, the sensor-assay potency score (higher = more potent) is -0.672.
